The full ranking holds about 33,000 sequences; the median of “E-score (-0.5 to 0.5)” is about -0.043, and the highest 2% start at about 0.37. The sample holds the highest values, similar sequences and a random draw of the others, so the mix is not that of the screen.
The sequences below were run against T1, Upc2 (UniProt Q12151) (assay: PBM E-score (8-mer binding enrichment) (E-score (-0.5 to 0.5)); higher = stronger / more preferred TF binding). Conditions: protein concentration: 200 nM; construct: GST-full length.
T1 sequence: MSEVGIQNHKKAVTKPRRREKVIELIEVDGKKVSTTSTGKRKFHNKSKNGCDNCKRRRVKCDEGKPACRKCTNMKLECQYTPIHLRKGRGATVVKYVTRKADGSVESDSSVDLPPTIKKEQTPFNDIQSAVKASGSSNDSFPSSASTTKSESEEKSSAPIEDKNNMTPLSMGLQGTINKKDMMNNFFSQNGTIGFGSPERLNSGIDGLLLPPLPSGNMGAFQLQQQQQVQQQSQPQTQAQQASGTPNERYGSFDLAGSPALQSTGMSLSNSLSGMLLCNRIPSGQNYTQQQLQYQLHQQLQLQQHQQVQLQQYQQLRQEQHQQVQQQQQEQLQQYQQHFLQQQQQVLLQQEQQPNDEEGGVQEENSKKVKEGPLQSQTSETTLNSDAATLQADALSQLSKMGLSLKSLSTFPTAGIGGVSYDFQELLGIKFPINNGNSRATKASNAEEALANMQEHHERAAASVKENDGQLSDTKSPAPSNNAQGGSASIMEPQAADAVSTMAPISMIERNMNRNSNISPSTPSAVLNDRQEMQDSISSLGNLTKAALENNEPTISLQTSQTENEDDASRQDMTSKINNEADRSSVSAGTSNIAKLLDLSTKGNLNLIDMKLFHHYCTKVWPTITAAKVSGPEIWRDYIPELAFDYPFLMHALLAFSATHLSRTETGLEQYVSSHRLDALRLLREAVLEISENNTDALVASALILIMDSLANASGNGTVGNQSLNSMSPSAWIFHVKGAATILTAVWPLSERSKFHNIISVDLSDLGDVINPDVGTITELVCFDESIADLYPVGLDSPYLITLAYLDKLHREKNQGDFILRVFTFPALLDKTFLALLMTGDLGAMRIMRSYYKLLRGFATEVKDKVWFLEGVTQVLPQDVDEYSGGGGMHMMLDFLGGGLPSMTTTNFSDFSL
Protocol: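 Universal 'all 10-mer' protein binding microarrays (Agilent AMADID 015681) probed with GST-tagged S. cerevisiae TFs (full-length or DBD) made by in vitro transcription/translation (PURExpress), about 100-200 nM. Bound TF was detected with fluorescent anti-GST. Each ungapped 8-mer (which stands for itself and its reverse complement) is scored by the PBM enrichment score (E-score), a modified Wilcoxon-Mann-Whitney statistic from -0.5 to +0.5, computed with the Universal PBM Analysis Suite. Scale: above 0.35 generally sequence-specific binding.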

| Sequence | PBM E-score |
| --- | --- |
| ACCCGTAG | -0.11 |
| AAATCGTC | 0.14 |
| GGTTGGGA | -0.0786 |
| CAGTCGCC | -0.196 |
| AACCGGCT | -0.239 |
| CCGGTGCA | -0.153 |
| AACGAGGG | 0.43 |
| AACGACAG | 0.419 |
| GGCGGGTA | -0.00895 |
| GCCCTTTA | -0.0758 |
| CGTTAAAG | 0.4 |
| AGCGAATG | 0.177 |
| CCATACGG | 0.396 |
| CCGGCTAA | -0.199 |
| CCTTTACC | -0.191 |
| AGCTATGG | -0.158 |
| CAATCGTC | -0.144 |
| AACGTTCA | 0.212 |
| ATGTACGA | 0.472 |
| TATCGTGA | 0.0236 |
| ATTATACA | 0.0589 |
| AATTTACG | 0.335 |
| GGCAGGAA | -0.24 |
| ACATCGTC | -0.00985 |
| GCTCTCAC | -0.32 |
| ACCTGGAA | 0.0285 |

| Sequence | PBM E-score |
| --- | --- |
| ACGATTTG | 0.28 |
| ATGTATAC | 0.263 |
| CTCGTTTC | 0.452 |
| CGGTCGGA | -0.0376 |
| CTTTACGC | 0.332 |
| TCCGAGAA | 0.248 |
| AAGAGTCA | -0.11 |
| AAGTCGTC | 0.121 |
| AGGTTCGG | 0.022 |
| CCAAGGAC | -0.247 |
| CGTAAATA | 0.34 |
| CAACTTCA | -0.0217 |
| ATATACCA | 0.0254 |
| ACTTATGG | -0.159 |
| CAACGAAG | 0.235 |
| CCCGTAAA | 0.381 |
| ATGTACCG | -0.03 |
| CACGAATC | 0.0313 |
| ACCGAGGT | 0.169 |
| ATCGTTAG | 0.239 |
| CATCGTAG | 0.295 |
| GTGGGCTA | -0.128 |
| AGTACATA | -0.0422 |
| AGTCGTAT | 0.467 |
| CGTTCGTC | 0.293 |
| ACGTTGCG | 0.0848 |

| Sequence | PBM E-score |
| --- | --- |
| AAATACTC | -0.0601 |
| AGCGTTTG | 0.149 |
| CGTTCGAA | 0.221 |
| AACGACAA | 0.402 |
| TCCTACGA | 0.256 |
| GAGTCGCA | 0.0248 |
| AGCTCAGA | -0.0803 |
| CCGAGGCG | 0.129 |
| AGTTCAAC | 0.00196 |
| ATACGTAT | 0.372 |
| CAAGCTTG | -0.233 |
| ATGAGTGG | -0.126 |
| ACGAAACC | 0.267 |
| AACCGTAT | 0.375 |
| CGTATGAC | 0.42 |
| CGGACGAG | -0.165 |
| CGTACACA | 0.418 |
| GCCACAGA | -0.149 |
| ACAGCGGT | -0.15 |
| AACCTGCT | -0.0408 |
| AGTTAAGC | 0.00193 |
| ACGAGGAT | 0.355 |
| CCGCTGGA | -0.0874 |
| CGTATACC | 0.472 |
| CTATGGAG | -0.173 |
| AAACGCTT | 0.156 |

| Sequence | PBM E-score |
| --- | --- |
| ACACGACA | 0.221 |
| CCGCTTAA | 0.268 |
| ATTTTACG | 0.394 |
| AGAGATGA | -0.204 |
| CGCCCTAG | -0.158 |
| AGTTTACC | 0.0436 |
| ACTACGAT | 0.16 |
| CTATAGCA | -0.0859 |
| CACGTACG | 0.346 |
| AGATCGTG | 0.0463 |
| GATATGGA | 0.047 |
| GACGTAAC | 0.0258 |
| TAACTCGA | 0.109 |
| AGACGGGG | -0.147 |
| CAGAACGA | 0.399 |
| CGACCGTA | 0.373 |
| GTATATAA | 0.298 |
| AACGACTA | 0.379 |
| CAGACCAG | -0.0598 |
| TAAGAAGA | 0.11 |
| AAACGACG | 0.476 |
| CATGTACA | -0.00834 |
| GATCGTAA | 0.396 |
| TTACTCAA | 0.0201 |
| GGACGAAC | 0.0508 |
| ATACGGAA | 0.372 |

| Sequence | PBM E-score |
| --- | --- |
| AATGTCGC | 0.0832 |
| CGTATATC | 0.454 |
| GAACGAGC | 0.465 |
| TGAACGAA | 0.458 |
| CGTCGTCC | -0.154 |
| CTAAGCGC | 0.14 |
| GACGACGC | 0.0643 |
| CCAATCCG | -0.0814 |
| CGCATACA | 0.114 |
| CATACCCC | -0.0287 |
| CCAATGGC | -0.226 |
| AGGGTCCC | -0.229 |
| ACCGTACC | 0.366 |
| GAAATATA | 0.127 |
| GATCCAGA | 0.0551 |
| ACCGAGTA | 0.25 |
| ACGTATAA | 0.437 |
| CAAACGCA | 0.258 |
| GGGAGGAA | -0.119 |
| ATACGGAT | 0.357 |
| ATCAGTGC | -0.0682 |
| GGTTTACA | -0.0166 |
| CAACGACC | 0.221 |
| ATCGTACC | 0.455 |
| AACTATCA | 0.134 |
| ACGTACAA | 0.309 |

| Sequence | PBM E-score |
| --- | --- |
| CGATACGA | 0.464 |
| AGTTACGG | 0.0766 |
| ACAGGTAA | -0.0299 |
| AACAAACG | 0.353 |
| GGGTCGTA | 0.42 |
| ATCGTACG | 0.435 |
| GACGATAC | 0.124 |
| AACTCGTG | 0.178 |
| GGTTCGAA | 0.0921 |
| TAAGACAA | 0.0602 |
| TCGTTCCA | 0.46 |
| CTTACGCA | 0.146 |
| CCTCGTCA | 0.108 |
| AAAACGAT | 0.265 |
| AAAAGCTG | 0.0411 |
| AGCGACAT | 0.177 |
| AAACGGAT | 0.37 |
| CACGAAGG | 0.00451 |
| ATCAAAAC | 0.0147 |
| GTAACGAC | 0.326 |
| TACGAAGA | 0.448 |
| GGCACAAC | -0.279 |
| ACGTAAAC | 0.345 |
| ACGAGACT | 0.337 |
| CTACCGTA | 0.301 |
| CAGGACGG | -0.164 |

| Sequence | PBM E-score |
| --- | --- |
| TGTATAAA | 0.156 |
| TAATCTCA | -0.058 |
| CACGACCA | -0.0648 |
| AGAGTAAT | -6e-05 |
| TCGTTAAA | 0.466 |
| GAGGGAAC | -0.0277 |
| ATTGGAAC | -0.0244 |
| ACACGGGA | -0.129 |
| CACGTTAA | 0.131 |
| ACACTGTA | 0.106 |
| AAAATGTC | 0.14 |
| CGCGTAAA | 0.354 |
| CGTATGGC | 0.413 |
| GACAACCC | 0.0735 |
| AGTTCTCA | -0.107 |
| CGTGCATA | -0.0557 |
| CTAAACTC | 0.0155 |
| CAGGTACG | 0.396 |
| GACGACCA | 0.071 |
| ATCGAATA | 0.211 |

Reference: the supplement of paper PMC3334620
